From PubChem BioAssay (NCI)
This is part of a sample that, as a whole, favours compounds with a hit. Of some 83,000 tested, about 20% had one in any assay.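 Results are percent growth after 48 hours of single-concentration exposure. 100 means growth as in untreated cells, lower positive values show inhibition; negative values down to -100 show cell death.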 Active and inactive are the calls of the source. How the source made its calls: active means growth percent below 10; inactive means the rest.

Key:
Assay in all cases: NCI-60 one-dose screen, 48 h (100 = growth as untreated, 0 = no growth, -100 = all killed)
RPMI-8226 leukemia = settings: 10 µM unless noted
OVCAR-8 ovarian = settings: 10 µM unless noted
OVCAR-5 ovarian = settings: 10 µM unless noted
SK-OV-3 ovarian = settings: 10 µM unless noted
OVCAR-3 ovarian = settings: 10 µM unless noted
HS 578T breast = settings: 10 µM unless noted
NCI/ADR-RES ovarian = settings: 10 µM unless noted
T-47D breast = settings: 10 µM unless noted
BT-549 breast = settings: 10 µM unless noted
MDA-MB-435 melanoma = settings: 10 µM unless noted
SW-620 colon = settings: 10 µM unless noted
MCF7 breast = settings: 10 µM
HCC-2998 colon = settings: 10 µM unless noted
KM12 colon = settings: 10 µM unless noted
OVCAR-4 ovarian = settings: 10 µM unless noted
IGROV1 ovarian = settings: 10 µM unless noted
HCT-116 colon = settings: 10 µM unless noted

Measured: growth

COCCN(C(=O)Cc1cccs1)C(C(=O)NCc1ccc(OC)cc1)c1ccc(C(C)C)cc1 (stereo not given)
inactive: RPMI-8226 leukemia 93.2% | OVCAR-8 ovarian 80.9% | OVCAR-5 ovarian 106% | SK-OV-3 ovarian 87.5% | OVCAR-3 ovarian 51.5% | HS 578T breast 76.2% | NCI/ADR-RES ovarian 73.8% | T-47D breast 87% | BT-549 breast 93.9% | MDA-MB-435 melanoma 104% | SW-620 colon 85.3% | MCF7 breast 85.4% | HCC-2998 colon 81.4% | KM12 colon 84.2%

CC[C@@H](C)[C@H](NC(=O)Cn1cc(CNC(=O)[C@@H](NC(=O)OCc2ccccc2)C(C)C)nn1)C(=O)O
inactive: RPMI-8226 leukemia 106% | OVCAR-8 ovarian 96.2% | OVCAR-4 ovarian 111% | SK-OV-3 ovarian 109% | IGROV1 ovarian 113% | OVCAR-3 ovarian 119% | HS 578T breast 104% | NCI/ADR-RES ovarian 105% | T-47D breast 116% | BT-549 breast 107% | MDA-MB-435 melanoma 102% | SW-620 colon 105% | MCF7 breast 100% | HCT-116 colon 107% | HCC-2998 colon 101% | KM12 colon 109%

CN1C(=O)N(C)C2C1NN=c1s/c(=C\c3ccc(Cl)cc3Cl)c(=O)n12 (stereo not given)
inactive: OVCAR-8 ovarian 27.2% | OVCAR-5 ovarian 32.5% | OVCAR-4 ovarian 36.9% | IGROV1 ovarian 16.4% | HS 578T breast 23% | NCI/ADR-RES ovarian 14.9% | T-47D breast 72.1% | BT-549 breast 17.4% | SW-620 colon 27.8% | MCF7 breast 17.7% | HCC-2998 colon 21.7%
active: OVCAR-3 ovarian 3.93% | MDA-MB-435 melanoma -17% | HCT-116 colon 8.45% | KM12 colon 6.57%

COc1ccc(CSc2nnc(SCC(=O)Nc3ccc(Cl)cc3)s2)cc1
inactive: OVCAR-8 ovarian 84.4% | OVCAR-5 ovarian 90.6% | OVCAR-4 ovarian 84.7% | SK-OV-3 ovarian 103% | IGROV1 ovarian 63.6% | OVCAR-3 ovarian 91.2% | HS 578T breast 75.6% | NCI/ADR-RES ovarian 47.6% | T-47D breast 67.2% | BT-549 breast 69% | SW-620 colon 52% | MCF7 breast 63.8% | HCT-116 colon 70.8% | HCC-2998 colon 72.6% | KM12 colon 44.8%

COC(=O)[C@H]1CCCN1C(=O)[C@H]1CCCN1C(=O)[C@H](Cc1c[nH]c2ccccc12)NC(=S)Nc1cc(C(F)(F)F)cc(C(F)(F)F)c1
inactive: OVCAR-8 ovarian 68.5% | OVCAR-5 ovarian 71.1% | OVCAR-4 ovarian 62% | SK-OV-3 ovarian 85.2% | IGROV1 ovarian 44.6% | OVCAR-3 ovarian 63.7% | HS 578T breast 44.8% | NCI/ADR-RES ovarian 93.2% | T-47D breast 56.5% | BT-549 breast 97.4% | MDA-MB-435 melanoma 45.4% | SW-620 colon 70.4% | MCF7 breast 32.5% | HCT-116 colon 41% | HCC-2998 colon 16.1% | KM12 colon 36.4%

O=C(CSc1ncccc1C(=O)O)Nc1ccc(Oc2ccccc2)cc1
inactive: OVCAR-8 ovarian 103% | OVCAR-5 ovarian 108% | OVCAR-4 ovarian 89.4% | SK-OV-3 ovarian 100% | IGROV1 ovarian 104% | OVCAR-3 ovarian 109% | HS 578T breast 92% | NCI/ADR-RES ovarian 100% | T-47D breast 103% | BT-549 breast 97.8% | MDA-MB-435 melanoma 105% | SW-620 colon 91.9% | MCF7 breast 91.5% | HCT-116 colon 96.9% | HCC-2998 colon 102% | KM12 colon 110%

CC(C)[C@H](NC(=O)Cn1cc(C(=O)O)nn1)C(=O)O
inactive: RPMI-8226 leukemia 105% | OVCAR-8 ovarian 98.1% | OVCAR-4 ovarian 104% | SK-OV-3 ovarian 106% | IGROV1 ovarian 111% | OVCAR-3 ovarian 108% | HS 578T breast 112% | NCI/ADR-RES ovarian 106% | T-47D breast 106% | BT-549 breast 104% | MDA-MB-435 melanoma 98.8% | SW-620 colon 108% | MCF7 breast 97.1% | HCT-116 colon 102% | HCC-2998 colon 107% | KM12 colon 103%

CN1C(=O)N(C)C2C1NN=c1s/c(=C\c3ccc([N+](=O)[O-])cc3)c(=O)n12 (stereo not given)
inactive: OVCAR-8 ovarian 81.1% | OVCAR-5 ovarian 86.1% | OVCAR-4 ovarian 82.2% | IGROV1 ovarian 57.4% | OVCAR-3 ovarian 22.7% | HS 578T breast 67.5% | NCI/ADR-RES ovarian 61.5% | T-47D breast 66.5% | BT-549 breast 60.5% | SW-620 colon 37.8% | MCF7 breast 26% | HCT-116 colon 37.6% | HCC-2998 colon 84.9% | KM12 colon 35.5%
active: MDA-MB-435 melanoma 6.25%

O=C(/C=C/c1ccccn1)c1ccc(OCc2nnc(-c3ccc(Cl)cc3)o2)cc1
active: IGROV1 ovarian -22.6% | T-47D breast -13.7% | MDA-MB-435 melanoma -66.2% | SW-620 colon -43.6% | MCF7 breast -28.3% | HCT-116 colon -71.6% | KM12 colon -69.9%
inactive: OVCAR-8 ovarian 20.8% | OVCAR-5 ovarian 89.6% | OVCAR-4 ovarian 31% | SK-OV-3 ovarian 26.8% | OVCAR-3 ovarian 18.6% | HS 578T breast 65.7% | NCI/ADR-RES ovarian 42.5% | BT-549 breast 16.5% | HCC-2998 colon 28%

O=C(CN1C=NC2C(N3CCOCC3)=NC=NC21)c1ccc(Br)cc1 (stereo not given)
inactive: OVCAR-8 ovarian 100% | OVCAR-5 ovarian 99% | OVCAR-4 ovarian 97% | IGROV1 ovarian 95.6% | OVCAR-3 ovarian 108% | HS 578T breast 102% | NCI/ADR-RES ovarian 103% | T-47D breast 101% | BT-549 breast 103% | MDA-MB-435 melanoma 101% | SW-620 colon 100% | MCF7 breast 99.1% | HCC-2998 colon 111% | KM12 colon 107%

O=Nc1c(O)ccc2ccccc12.O=Nc1c(O)ccc2ccccc12.O=Nc1c([O-])ccc2ccccc12.[Fe+3]
inactive: OVCAR-8 ovarian 98.4% | OVCAR-5 ovarian 109% | OVCAR-4 ovarian 104% | SK-OV-3 ovarian 112% | IGROV1 ovarian 91.1% | OVCAR-3 ovarian 102% | HS 578T breast 113% | NCI/ADR-RES ovarian 104% | T-47D breast 104% | BT-549 breast 103% | MDA-MB-435 melanoma 109% | SW-620 colon 97.3% | MCF7 breast 89.2% | HCT-116 colon 97.1% | HCC-2998 colon 113% | KM12 colon 116%

CCOC(=O)c1sc(-c2ccc(OS(=O)(=O)C[C@]34CCC(CC3=O)C4(C)C)c(C=O)c2)nc1C
active: IGROV1 ovarian -21.8% | OVCAR-3 ovarian -5% | BT-549 breast -13.5% | MDA-MB-435 melanoma 7.61% | MCF7 breast 2% | HCT-116 colon 5.89% | KM12 colon 7.78%
inactive: OVCAR-8 ovarian 11.6% | OVCAR-5 ovarian 46.9% | OVCAR-4 ovarian 18.6% | SK-OV-3 ovarian 46% | HS 578T breast 31.6% | NCI/ADR-RES ovarian 11% | SW-620 colon 10.5% | HCC-2998 colon 66.4%

O=C(NC1CCN(Cc2ccccc2)CC1)c1cc2nc(-c3ccc(Cl)s3)cc(C(F)(F)F)n2n1
active: RPMI-8226 leukemia -18.4% | MDA-MB-435 melanoma -82% | SW-620 colon -6.12% | MCF7 breast -68.2%
inactive: OVCAR-5 ovarian 93.2% | OVCAR-4 ovarian 66.4% | SK-OV-3 ovarian 92.6% | IGROV1 ovarian 118% | OVCAR-3 ovarian 89.9% | HS 578T breast 87.3% | NCI/ADR-RES ovarian 94.4% | T-47D breast 97.1% | BT-549 breast 66% | HCT-116 colon 28% | HCC-2998 colon 84.2% | KM12 colon 37.1%
